Bioassay records (PubChem BioAssay)
Compounds with a hit are over-represented: about 31% of the library has one in this group of screens.
CYP2C9 activ – increases human cytochrome P450 2C9 activity | P11712 | recombinant CYP2C9, luciferin-H conversion, luminescence; active compounds read high; factor 1 = untreated enzyme, 0 = blocked | activation factor at 5 µM | 1.4% of 96,000 active | AID 1024;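 active means activation factor of 2 or more for CYP2C9 at a 5 µM dose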;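 further: 0 = sulfaphenazole-blocked wells and 1 = vehicle-only wells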
CYP2C19 inh – human CYP2C19 inhibition | CYP2C19 Supersomes, luciferin-H EGE luminescence, 30 min | AID 778 | P33261 | 21% of 96,000 active | inhibition, % at 5 µM;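 active means CYP2C19 inhibition above a set limit at 5 µM in the primary screen, cut at about 50% in these data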;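 further: plate controls were negative control wells for no effect and 2.5 mM tranylcypromine positive control for full effect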
Target sequence (P33261 whole entry, looked up): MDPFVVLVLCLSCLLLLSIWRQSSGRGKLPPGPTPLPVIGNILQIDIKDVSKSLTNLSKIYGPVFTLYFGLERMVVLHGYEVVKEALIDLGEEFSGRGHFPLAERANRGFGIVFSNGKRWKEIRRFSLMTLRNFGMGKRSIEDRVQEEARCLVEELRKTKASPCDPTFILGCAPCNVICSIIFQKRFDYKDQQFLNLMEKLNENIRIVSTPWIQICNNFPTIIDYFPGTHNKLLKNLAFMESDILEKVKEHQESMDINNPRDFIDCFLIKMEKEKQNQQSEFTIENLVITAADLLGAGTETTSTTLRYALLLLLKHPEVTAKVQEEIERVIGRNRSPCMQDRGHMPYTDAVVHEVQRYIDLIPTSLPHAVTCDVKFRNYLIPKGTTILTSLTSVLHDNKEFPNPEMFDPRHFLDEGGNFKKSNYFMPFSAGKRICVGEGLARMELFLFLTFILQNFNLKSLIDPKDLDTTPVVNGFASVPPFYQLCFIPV
CYP2C9 inhib – inhibitors of human CYP2C9; inhibition, % at 5 µM; 20% of 96,000 active; P11712; CYP2C9 Supersomes, luciferin-H conversion, luminescence;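 active means blocking of liver enzyme CYP2C9 beyond about 50% at 5 µM, limit read from the data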
PLAP act – human PLAP activation; P05187; purified PLAP enzyme, luminescent substrate read-out; active compounds read high; activation fold at 20 µM; 1.2% of 96,000 active; AID 696; in the data active means activation fold above about 2
CYP2C19 activ – activators of human cytochrome P450 2C19; P33261; recombinant CYP2C19, luciferin-H EGE luminescence; active compounds read high; 0 = fully inhibited enzyme, 1 = untreated enzyme; activation factor at 5 µM; 96,000 tested, under 10 active; AID 1025;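 active means activation factor of at least 2 at 5 µM in the primary screen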;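 further: 0 = wells with 2.5 mM tranylcypromine and 1 = vehicle-only wells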
Numbers without * were called inactive; . = no result shown.

SMILES	CYP2C9 activ	CYP2C19 inh	CYP2C9 inhib	PLAP act	CYP2C19 activ
Cc1ccc(S(=O)(=O)N2CCN(C(=O)CSc3nnc(-c4ccco4)o3)CC2)cc1	0.3	76.2*	73.3*	1.6	0.2
CCn1c(CNC(=O)Cc2ccc(OC)cc2)nnc1SCC(=O)NC1CCCCC1	0.7	14.4	27.1	1.3	0.9
C/C(NC1CCCC1)=C(/C#N)C(N)=O	1.2	-5.8	-15.4	1	1.1
Nn1cc(-c2ccccc2)nc1SCC(=O)N1CCN(S(=O)(=O)c2ccc(Cl)cc2)CC1	0.9	6.2	12.1	0.8	0.9
COc1ccc(OCCn2cncn2)cc1	1.1	-1.6	-12.6	1	1
O=C(Nc1ccc2c(c1)OCO2)c1cccs1	0.7	42.7	25.9	0.9	0.6
Cc1cc2c(cc(C(=O)N3CCC(C(=O)N4CCCC4)CC3)n2Cc2c(F)cccc2Cl)o1	0.2	96.1*	78.2*	1.6	0
Cc1cccc(N2CCN(C(=O)CCNS(=O)(=O)c3ccc4c(c3)CCC(=O)N4)CC2)c1C	0.4	-2.8	58.5*	1.6	1
CCSc1nnc([C@H](C)NC(=O)OC(C)(C)C)o1	0.9	42.4	14.2	1	0.6
Cc1ccccc1CS(=O)(=O)c1nnc([C@H](CC(C)C)NC(=O)OC(C)(C)C)o1	0.2	29.1	75.8*	1	0.7
COc1ccc(CCNc2ccncn2)cc1OC	0.3	94.2*	66.7*	0.8	0.1
CN(CC(=O)Nc1ccc(S(N)(=O)=O)cc1)c1ccccc1	1	-10.5	-4.2	1.2	1.1
CCN(CC)CCCN1C(=O)C(=O)/C(=C(/O)c2ccc3c(c2)CC(C)O3)C1c1cccnc1 (stereo unspecified)	1.2	-6.4	-16.6	0.9	1.1
Cc1cc(C)c(C)c(S(=O)(=O)Nc2ccccc2C(=O)NCCCn2ccnc2)c1C	0	98.6*	98.2*	1.4	0
CC(C)(C)Cc1nc(-c2ccccn2)no1	1	6.0	1.4	0.8	0.9
CCOC(=O)N1CCN(C(=O)COc2ccc(Cl)cc2)CC1	1.1	38.1	-13.0	0.9	0.6
COc1ccc(NC(=O)C2CCN(C(=O)c3ccc(OC)cc3)CC2)cc1	1	-2.1	-0.1	1.3	1
O=C(OCCN1CCOCC1)c1cccs1	1.1	1.7	-10.9	1	1
COC(=O)c1ccccc1NC(=O)CSc1nc(O)cc(=O)n1C1CCCC1	0.3	28.0	73.8*	1.2	0.7
Cc1cc(NC(=O)CSc2nc3c(c(-c4cccnc4)c2C#N)CCC3)no1	0.5	13.6	46.7	1.2	0.9
O=C(Nc1ccc(N2CCN(C(=O)c3cccs3)CC2)c(Cl)c1)c1ccco1	0.5	32.3	54.2*	0.8	0.7
CCC(Sc1ncccc1C(=O)OCCN1CCCC1=O)C(=O)NCc1ccco1 (stereo unspecified)	0.9	-8.7	14.9	1.6	1.1
CCOc1ccc2c(c1)c(C(C)=O)c(C)n2-c1ccccc1	0	99.0*	99.0*	0.8	0
C=CCn1c(C(C)NC(=O)c2ccccc2)n[nH]c1=S (stereo unspecified)	1	61.7*	4.3	0.9	0.4
CCn1c(SCc2cccc(C)c2)nnc1-c1ccc(C)cc1	0.9	85.9*	10.4	0.9	0.1
SMILES	CYP2C9 activ	CYP2C19 inh	CYP2C9 inhib	PLAP act	CYP2C19 activ
CNc1cc(CSC)nc(SCc2ccc(Cl)cc2Cl)n1	1	-6.3	-0.6	1	1.1
CCN(CC)S(=O)(=O)c1cc(OC)c(Cl)cc1Cl	3*	97.3*	-203.5	1.7	0
CC(NC(=O)c1nn(C)c(=O)c2ccccc12)c1ccc(F)cc1 (stereo unspecified)	0.4	42.8	64.4*	1.7	0.6
CCOC(=O)c1ccc(NC(=O)Nc2ccc(OC)c(OC)c2)cc1	1.1	3.2	-5.6	0.8	1
COC(=O)c1ccc2c(c1O)C(=O)c1ccccc1C2=O	0.6	59.5*	40.6	1	0.4
CC(=O)c1ccc(-c2nc3c4ccccc4ccn3c2C(C)=O)o1	1	16.9	4.5	1	0.8
CC(C)NC(=S)N/N=C1\CCCCC1C1CCCCC1 (stereo unspecified)	0.2	62.9*	80.5*	1.3	0.4
Cc1ccc(NC(=O)c2sccc2SCc2cccc(C(F)(F)F)c2)cc1	0.3	69.1*	73.6*	.	0.3
COCCNc1ncnc2nc[nH]c12	1	-11.4	-2.3	1	1.1
O=C(COC(=O)c1cccc(S(=O)(=O)N2CCc3ccccc3C2)c1)NCc1ccco1	0.6	28.2	41.8	0.9	0.7
O=S(=O)(NC1c2cccc3cccc(c23)C1N1CCNCC1)c1ccccc1 (stereo unspecified)	0.8	55.8*	19.0	1.7	0.4
CCn1c(SCC(=O)NCc2ccccc2)nnc1-c1c[nH]c2ccccc12	0.2	77.4*	80.9*	1.1	0.2
C/C(Cl)=C\CNC(C)c1ccccc1 (stereo unspecified)	0.9	54.6*	5.5	0.9	0.5
CC(C)CCN(C(=O)CNC(=O)c1ccco1)C(C(=O)NC1CCCCC1)c1ccco1 (stereo unspecified)	0.5	70.1*	51.4*	1.5	0.3
Cc1c(C(=O)NCC2CCCO2)oc2ccc(S(=O)(=O)N3CC(C)CC(C)C3)cc12 (stereo unspecified)	0.4	33.9	58.9*	1.5	0.7
ClC(=C\c1ccccc1)/C=N/N1CCN(c2ccccn2)CC1	1	-7.4	-4.7	1	1.1
Clc1ccc(OCCCn2cncn2)cc1Cl	0.1	98.6*	92.3*	1.1	0
COc1ccc(NC(=O)c2ccco2)cc1NC(=O)c1ccc(Br)o1	0.6	41.2	42.0	0.9	0.6
COC(=O)c1ccc(CSc2ncnc3c2nnn3-c2ccc(OC)cc2)o1	0.4	51.9*	56.1*	1.3	0.5
COc1ccccc1NS(=O)(=O)c1ccc(NC(=O)CCNC(=O)c2ccco2)cc1	1	12.4	0.6	1.1	0.9
CCCn1ncc(OC)c(Cl)c1=O	1.1	4.2	-13.9	1	1
O=C(O)CCCNS(=O)(=O)c1ccc(Br)s1	0.9	6.6	10.1	1	0.9
N=C1C(c2ccccc2)=C(O)CN1c1ccccc1N1CCOCC1	1.1	8.2	-9.0	1.1	0.9
CCOC(=O)N1CCN(C(=O)c2cccc(OC)c2OC)CC1	1.1	27.9	-11.2	0.9	0.7
CN(c1ccccc1)c1nc(-n2ccnc2)nc(-n2ccnc2)n1	0.6	78.9*	43.5	1	0.2
N#C/C(=C(/O)CN1C(=O)c2ccccc2C1=O)c1nc2ccccc2[nH]1	0.5	19.7	50.8*	2.1*	0.8
CCSc1nnc(NC(=O)CSc2nccn2-c2cccc(C)c2C)s1	0.3	34.7	69.9*	1.1	0.7
Cc1ccc(C(=O)NCCn2cc(SCC(=O)Nc3nnc(C)s3)c3ccccc32)cc1	0.2	60.0*	79.5*	1.3	0.4
COC(=O)CSc1nnc(-c2ccccc2OC)o1	1.1	7.7	-5.0	1.2	0.9
